Only a selection was taken, and hits are over-represented in it overall. The true hit rate is not given. Unmarked numbers belong to inactive results.
System: T1, Caupolican (Caup) homeodomain DNA-binding domain
T1 sequence: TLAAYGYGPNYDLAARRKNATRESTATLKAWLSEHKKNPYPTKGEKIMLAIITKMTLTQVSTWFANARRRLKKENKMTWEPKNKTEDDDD
Assay: PBM E-score (8-mer, recovered from the published 9-mer minima) (E-score (dimensionless, -0.5 to 0.5)); Drosophila protein; higher = stronger relative binding preference, active = 0.31 or more
Protocol: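 Protein binding microarray (PBM): in vitro transcribed/translated Caupolican (Caup) homeodomain DNA-binding domain (residues 214-303) applied at 100 nM to a universal 8-mer PBM array (Agilent AMADID 015681). The 8-mer enrichment score (E-score, range -0.5 to 0.5) was computed, and each 9-mer score is the minimum E-score of its two constituent 8-mers. The E-score is the same for a 9-mer and its reverse complement; 0.31 is the stated binding threshold.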

| Sequence | PBM E-score |
| --- | --- |
| CCGTGTTC | ≥ 0.382 (active) |
| AACATGTC | 0.424 (active) |
| GACAAAAA | 0.0647 |
| GGGTCTGA | -0.193 |
| AACGTGTG | 0.111 |
| ATTAGAGG | -0.11 |
| GTGACAAC | 0.303 |
| GATTACTA | 0.184 |
| GCTTGTTA | 0.315 (active) |
| GTACATAA | 0.361 (active) |
| CCCAGCAG | -0.201 |
| CAAGAGAG | -0.0747 |
| GCTTGTCA | 0.352 (active) |
| CCCACGAG | -0.148 |
| CTTGGTAA | 0.0467 |
| GTGTTAAC | 0.259 |
| CACATGCC | 0.0641 |
| CACTGAAG | -0.0338 |
| CCTCCACA | -0.164 |
| AGACCCGA | -0.108 |
| AAGTCACA | 0.0474 |
| AAGAACAG | 0.172 |
| ATCGTACG | 0.133 |
| GTACATCA | 0.383 (active) |
| ACATATCG | 0.238 |
| ATCGAAAC | -0.0231 |

| Sequence | PBM E-score |
| --- | --- |
| CGAGTGAA | -0.00479 |
| AGAGTAGG | 0.00327 |
| AACTTGTA | 0.364 (active) |
| ATGTAATC | 0.348 (active) |
| GAATGTCC | 0.145 |
| ACCAAGTA | 0.0922 |
| ACAAGGTA | 0.335 (active) |
| ACATAATC | 0.202 |
| CCTGTAAG | 0.127 |
| GTGTGTTA | 0.275 |
| ACATGGAA | 0.296 |
| GCACATGA | 0.182 |
| AATACTCG | 0.138 |
| AACATGCC | 0.302 |
| AGACAGGC | -0.00368 |
| AATACAAG | 0.346 (active) |
| CCATGTAA | 0.404 (active) |
| ACGGGTAC | 0.103 |
| CTACATCC | 0.189 |
| TCGTGTCA | 0.328 (active) |
| GACTTACC | -0.0473 |
| CTGTTAGC | -0.0813 |
| AACTACAA | 0.342 (active) |
| ATGAACAC | 0.332 (active) |
| GCGTGTGA | 0.0667 |
| AACTGTAA | 0.197 |

| Sequence | PBM E-score |
| --- | --- |
| AGATGCTG | -0.00229 |
| CATATCGG | 0.0413 |
| AGGGCAGC | -0.267 |
| CTTGTCAC | 0.322 (active) |
| GCTACACA | 0.185 |
| CGACATCA | 0.284 |
| GACAACAC | 0.352 (active) |
| AGACATAA | 0.217 |
| TAGTAACA | ≥ 0.316 (active) |
| ACTATAAT | 0.162 |
| GATCTCGC | -0.112 |
| ATATGTGA | 0.25 |
| AAGAGAGA | -0.0648 |
| CCGCTACC | -0.0854 |
| ATCAGTAC | 0.201 |
| CAGTGTAC | 0.207 |
| ATGTCATA | 0.4 (active) |
| ATGGTACC | 0.0486 |
| AATATGTC | 0.297 |
| GCGTAGTA | 0.0285 |
| AAATCTAA | 0.0434 |
| CATCTTAG | 0.0142 |
| CTTCCAAG | -0.0467 |
| CAACGCAA | 0.0313 |
| ATATGGTC | 0.105 |
| CGTTAACA | 0.164 |

| Sequence | PBM E-score |
| --- | --- |
| TGACAACA | 0.377 (active) |
| AACACGCT | 0.267 |
| CACACATA | 0.164 |
| CATCTTGC | 0.0649 |
| ATGTCAAG | 0.309 |
| CCTGTTTC | 0.17 |
| AAAATTTC | -0.0281 |
| CATGTCAG | 0.413 (active) |
| ACCCCGCA | -0.142 |
| AAGATGGT | 0.109 |
| AGCACATA | 0.0614 |
| CTGTAGTA | 0.348 (active) |
| ACCCGCAT | 0.00073 |
| ATTTCCTG | 0.0432 |
| ACAGGCGC | -0.0681 |
| ATAACACA | 0.305 |
| TTCTAGAA | -0.0405 |
| GTCTTGTA | 0.352 (active) |
| CGACAACG | 0.168 |
| CTGTAATC | 0.162 |
| GCATGACA | 0.21 |
| CACAAGCA | 0.15 |
| TGAGTACA | 0.265 |
| ATTGGGCG | -0.135 |
| CCTGGCAA | -0.121 |
| TATGTCGA | 0.323 (active) |

| Sequence | PBM E-score |
| --- | --- |
| CCTCTGCC | -0.243 |
| AAACACTT | 0.153 |
| CTTCCAGC | -0.248 |
| CATTACCA | 0.119 |
| CGCAATAC | 0.0451 |
| CTAGCGTA | -0.0972 |
| GGATATCA | 0.0642 |
| CAAATAGG | -0.00893 |
| AGACATTA | 0.201 |
| AGCTTGTG | -0.0301 |
| ATGTATTA | 0.373 (active) |
| AAAAAAGA | -0.0444 |
| GTGTCGCA | 0.176 |
| CATGTTAG | 0.408 (active) |
| ACATGATG | 0.351 (active) |
| GATACAGA | 0.164 |
| ACAAGAAC | 0.316 (active) |
| GAGATGGA | -0.0584 |
| AGTATCTG | 0.00127 |
| AAGACTGC | -0.0769 |
| CCCATGTA | 0.326 (active) |
| ACTTGTTG | 0.29 |
| CAGCCGCA | -0.26 |
| GCACCGCA | -0.175 |
| CTGGTAAC | 0.115 |
| AGGTACTG | 0.0558 |

| Sequence | PBM E-score |
| --- | --- |
| TTATACAA | 0.28 |
| ATATGTAG | 0.297 |
| CTGTATAC | 0.246 |
| ATCGTGGA | -0.0656 |
| TAAATATA | 0.187 |
| GACATCGA | 0.24 |
| TAATGTGA | 0.141 |
| AATACACT | 0.192 |
| AGGTCATG | 0.0878 |
| CTTGAAGA | -0.0903 |
| CATATGTC | 0.277 |
| CTTGTATC | 0.34 (active) |
| GATATGTA | 0.321 (active) |
| AGGAACAT | 0.339 (active) |
| GTCCCTAA | -0.0722 |
| AACGACAG | 0.164 |
| AACAATGA | 0.244 |
| TAGACGGA | -0.0225 |
| AAAACATA | 0.284 |
| ATGCAGCC | 0.00431 |
| CGTAGACA | 0.122 |
| TTAGACAA | 0.206 |
| AGCGACAG | 0.105 |
| CCTATGTA | 0.318 (active) |
| CTAGTAAA | 0.211 |
| GTGTCATA | 0.292 |

| Sequence | PBM E-score |
| --- | --- |
| ACATGAAT | 0.336 (active) |
| AAACAACC | 0.202 |
| ATCGTGCA | 0.127 |
| CCTATGAA | -0.0468 |
| AAAATGTC | 0.217 |
| GCTTACAC | 0.169 |
| AACCGGGA | -0.0571 |
| ATTGTTCC | 0.112 |
| CAGACTGC | -0.0434 |
| ATACAACA | 0.373 (active) |
| GGCTAAAC | -0.0281 |
| ATTGCGGC | -0.0444 |
| GCCCTGCA | -0.173 |
| GTGTACTA | 0.34 (active) |
| AACGATGG | -0.0529 |
| ACGTACCT | 0.0612 |
| CCCATGTC | 0.309 |
| ATTTACAA | 0.361 (active) |
| CCATGGTA | 0.133 |
| ATGTTGTC | 0.424 (active) |
| ACCGGGCC | -0.228 |
| AACACCTA | 0.183 |
| GAACACTA | 0.103 |
| ATATACAA | ≥ 0.355 (active) |
| CGCATGTA | 0.352 (active) |
| AAACATCT | 0.215 |

| Sequence | PBM E-score |
| --- | --- |
| GGGCTTTA | -0.186 |
| CAATTAGA | 0.0523 |
| GCGATCGA | 0.0192 |
| GACAAACA | 0.312 (active) |
| AAACAACT | 0.246 |
| GGACACAA | 0.204 |
| ATCCAGAC | -0.00977 |
| GTCAATCA | 0.0914 |
| ATCATGAC | 0.233 |
| AGTGTTTA | 0.176 |
| GCGTGTAC | 0.367 (active) |
| CTGATTAC | 0.231 |
| AAGGCGCG | -0.205 |
| ATGTCGCA | 0.331 (active) |
| ATGTATAA | 0.344 (active) |
| CGTTTTCC | 0.0392 |
| GGCTTGTA | 0.312 (active) |
| ATTACATG | 0.447 (active) |
| ACATGATA | 0.413 (active) |
| CCTAAAAC | -0.07 |
| ATGTACCC | 0.263 |
| AGAGTGCG | -0.148 |
| AGTAAGTG | 0.00023 |
| ACAACTTG | 0.271 |
| CGACCGCA | -0.144 |
| GAAGATGC | -0.152 |

| Sequence | PBM E-score |
| --- | --- |
| ACCTGTAG | 0.0685 |
| CCCCTGAG | -0.149 |
| TCCTCTCA | -0.0753 |
| ATAACCGC | 0.0257 |
| GCAACTAC | 0.0804 |
| CGACAACC | 0.186 |
| CAAGCTGA | 0.031 |
| CAATTGTA | 0.193 |
| ACCGGTTA | -0.00609 |
| GACAAGGA | 0.314 (active) |
| GACATACA | 0.389 (active) |
| GCGGTACA | 0.173 |
| ACTACATA | 0.35 (active) |
| ATGTTAAC | 0.377 (active) |
| GTTACAAA | 0.285 |
| ATTACAGC | 0.128 |
| ATTTGACC | -0.0206 |
| AACAGGGG | 0.0757 |
| CTAGTACA | 0.337 (active) |
| AGGACCTG | -0.102 |
| GGTGTATA | 0.133 |
| GCGTACAA | 0.256 |
